Source: PubChem
Rows were chosen to be rich in hits. Some 14% of all compounds tested hit in one or more screens of this group.
Giardia FBPA inh: blocks Giardia fructose-bisphosphate aldolase activity. Potency, µM (series often up to 59.6 µM), usual class: inhibitors. A8B2U2. 0.71% of 290,000 active. purified Giardia FBPA. AID 2451; note: nearly all actives have a fitted effect of over 55% in size
Target sequence (A8B2U2 whole entry, looked up): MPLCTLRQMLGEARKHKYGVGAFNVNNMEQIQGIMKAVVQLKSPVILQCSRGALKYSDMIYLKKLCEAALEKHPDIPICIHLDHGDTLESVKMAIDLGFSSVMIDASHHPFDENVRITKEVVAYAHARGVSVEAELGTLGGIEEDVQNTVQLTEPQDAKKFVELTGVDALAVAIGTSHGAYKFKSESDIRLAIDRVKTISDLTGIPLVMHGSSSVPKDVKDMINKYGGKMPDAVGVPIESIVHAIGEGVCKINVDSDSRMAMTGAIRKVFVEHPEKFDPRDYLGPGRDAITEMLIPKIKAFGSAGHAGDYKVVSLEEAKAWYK
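Giardia FBPA (40 nM reagent) was preincubated 10 min at RT with compound (up to 57.5 uM final), then substrate plus GAPDH/TPI/NAD/arsenate coupling system with diaphorase/resazurin was added; resorufin fluorescence (525/598 nm) was read after 20 min.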
Shiga toxin inh: inhibitors of Shiga toxin in Vero cells; Vero cells, Shiga toxin protein synthesis inhibition reporter; inhibition, % at 38.7 µM; 9.2% of 290,000 active; AID 2315; in the data active = inhibition mostly above about 28%, no sharp cut-off; inactive = mostly below about 43%
LmPK inhibitor: blocks Leishmania mexicana pyruvate kinase activity; AID 1721; purified LmPK, Kinase-Glo ATP luminescence, 1 h; Q27686; Potency, µM (highest dose often 57.5 µM), usual class: inhibitors; 0.37% of 290,000 active
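Pyruvate kinase activity monitored as ATP production (luciferase luminescence). Conditions: 0.1 nM enzyme, 0.5 mM PEP, 0.1 mM ADP, 1 h, RT; normalized against uninhibited and no-enzyme wells.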
CHX counter: affects cycloheximide protein synthesis inhibition readout, counter-screen. cell reporter, cycloheximide protein synthesis inhibition counterscreen. max response, %. 12% of 300,000 active; in the data active = max response mostly above about 13%, no sharp cut-off; inactive = mostly below about 14%; note: read at 38.3 µM for the half of the compounds with a filed dose
NS1 inh: blocks influenza NS1 protein function. Potency, µM (series often up to 46.1 µM). 0.4% of 270,000 active. AID 2326; calls by dose curve; note: actives are rising curves; nearly all actives have a fitted effect of over 50% in size
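A cell-based growth assay was used: compounds that relieve NS1-induced slow growth of budding yeast raise OD600. Assay medium was yeast nitrogen base with ammonium sulphate and -URA supplement, pH 6.0, with 2% galactose.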
Hits are given with their value; – = inactive; ? = inconclusive; · = no result shown; + = active, no number; [ ] = another dose, or the depositor's remark. Unless noted, calls come from the whole dose curve; as a rule, active = well fitted curve in the direction sought with a large enough effect; inconclusive = small, poorly fitted or top-dose-only effect, or another doubt; inactive = no such curve, though single readings can be large; an effect the other way counts as inactive or inconclusive.

SMILES	Giardia FBPA inh	Shiga toxin inh	LmPK inhibitor	CHX counter	NS1 inh
O=P(O)(O)OC1[C@H](O)[C@H](OP(=O)(O)O)C(OP(=O)(O)O)[C@H](OP(=O)(O)O)[C@H]1O (stereo partly specified)	–[2.35 µM]	–	·	–	·
COc1cc2oc(=O)cc(-c3ccc(-c4ccc(F)c(Cl)c4)cc3)c2c(OC)c1OC	–	–	·	–	·
COC(=O)C1(C(F)(F)F)C2C=CC(C2)N1S(=O)(=O)c1ccc(C)cc1 (stereo unspecified)	·	–	–	–	–
FC(F)c1nc2ccccc2[nH]1	–	–	–	–	–
CCOC(=O)c1sc(N(Cc2ccccc2)C(=O)COC(=O)c2cnccn2)nc1C	–	–	–	–	–
CCCCOc1ccc(C(=O)N2CCCC2)cc1	–	102.7	?	36.0	–
CCCCc1nc2c(c3c1C[C@H](C)OC3)CN(S(=O)(=O)CCCC)CC2	–[12.9 µM]	·	–[11.5 µM]	·	·
O=C1Nc2ccccc2/C1=N/c1sc2c(c1C(=O)NCCc1ccccc1)CCCC2	–	39	–	–	–
COc1ccc(NC(=O)CSc2nncn2C)cc1	–	–	–	25	–
CSc1ccccc1NC(=O)COc1ccc(Cl)cc1C	–	48.4	–	40.2	–
CSc1ccc(NC(=O)NCCN2CCc3ccccc3C2)cc1	?	–	–	16	–
CC(=O)N1CCC2(CC1)CN(c1ccccc1)C2	–	·	·	·	·
CC(C)(C)c1cc(Br)c(O)c(CN(Cc2cc(C(C)(C)C)cc(Br)c2O)C2CCCCC2)c1	·	·	·	·	–
CC(=O)O[C@@H](C)C#C[Si](C)(C)c1ccccc1	–	·	·	·	·
O=C(COc1ccc2cc(-c3ccccc3)c(=O)oc2c1)NCC1CCC(C(=O)O)CC1 (stereo unspecified)	–	–	–	–	–
COc1ccc(-c2cc(COc3ccccc3)on2)cc1	–	66.6	–	49.0	·
CN(Cc1ccsc1)C(=O)CCc1nnc(Cc2c[nH]c3ccccc23)o1	–	–	–	–	–
Cn1c(=O)c(-c2cccs2)nc2cnc(OCc3ccccc3)nc21	–	·	·	·	·
CCCC(=O)OCC(=O)c1[nH]c(C)c(C(C)=O)c1C	–	–	–	35	·
CC(C)(C)c1ccc(C(=O)CS(=O)(=O)c2ccccc2)cc1	–	88	–	38	–
C=CCN1CCN(C(=O)CSc2ccccc2)CC1	–	32	–	34	–
CCOC(=O)c1[nH]c2ccc(Cl)cc2c1NC(=O)c1nonc1C	–	–	–	–	–
COc1ccc(OCc2cc(C(=O)N(Cc3nccn3C)C(C)C)no2)c2ccccc12	?	47	–	43	–
N#Cc1cccc(NC(=O)N2CCC3(CC2)CCN(C(=O)c2ccco2)CC3)c1	–	·	·	·	·
C=CCC1C=CC(Oc2ccc(F)cc2C)C(CO)O1 (stereo unspecified)	–[12.9 µM]	·	·	·	·
SMILES	Giardia FBPA inh	Shiga toxin inh	LmPK inhibitor	CHX counter	NS1 inh
O=C(COc1ccc(Br)cc1Cl)NC(=O)Nc1ccc2c(c1)OCCO2	–	63.3	–	35.8	·
CSCC[C@H](NC(=O)[C@H](CC(C)C)N1CCC(NC(=O)[C@@H](NC(=O)[C@H](Cc2ccccc2)NC(=O)[C@H](CO)NC(=O)[C@H](CC(=O)O)NC(=O)[C@@H](N)CCCCN)C(C)C)C1=O)C(N)=O (stereo partly specified)	–	–	·	–	·
CC1CN(c2ncnc3c2cnn3-c2ccc(Cl)cc2)CC(C)O1 (stereo unspecified)	–	–	–	–	–
COc1ccc(N(CC(=O)NCc2ccco2)C(=O)CCC(=O)Nc2nccs2)cc1	–	–	–	–	–
Cc1nc2cncnc2n(Cc2ccccc2)c1=O	–	·	·	·	·
C=C(C)C(=O)OC1(C(F)(F)F)Oc2cc(C)ccc2NC1=O (stereo unspecified)	–	93	–	56	–
CCOC(=O)c1cnn2c(C)cc(-c3ccccc3)nc12	–	68	–	36	–
O=C(NNC(=S)NC(=O)c1ccco1)c1ccc(F)cc1	–	–	–	10.2	–
CCCc1cc(=O)oc2c(C)c(OCC(=O)N3C[C@H]4C[C@@H](C3)c3cccc(=O)n3C4)ccc12	–	–	–	–	–
CC(C)Cn1c(=O)c(C(=O)Nc2ccccc2S(N)(=O)=O)c(O)c2ccccc21	–	–	–	–	–
Cc1ccccc1N1CCN(C(=O)CN2C(=O)c3ccccc3C2=O)CC1	–	198	–	38	–
Cc1ccc(C)c(Nc2nc(N)c3ccccc3n2)c1	–	73	–	26	·
COc1ccc(C(=O)Nc2nc3ccccc3s2)cc1	–	–	–	–	–
O=C(O)Cc1sc(Nc2ccccc2)nc1-c1ccc(Cl)cc1	–	119	–	42	·
Cc1ccc(OCCNC(=O)c2ccc(C)cc2)cc1	–	79	–	46	–
N#CC1=C(N)Oc2cc(O)ccc2C1c1cccs1 (stereo unspecified)	–	–	–	–	–
O=C(CN1CCCC1)Nc1ccc(Br)cc1[N+](=O)[O-]	–	·	–	27	–
CC1(c2ccc([N+](=O)[O-])cc2)Nc2ccccc2S1 (stereo unspecified)	–	65.0	–	33.3	–
Cc1c(C(=O)N(Cc2ccc(N(C)C)cc2)CC2CCCO2)oc2ccccc12 (stereo unspecified)	·	–	–	–	–
CCC1Oc2ccccc2N(CC(=O)NCCC2=CCCCC2)C1=O (stereo unspecified)	–	–	–	–	–
Cc1ccc(C(=O)Nc2ccncc2)c(C)c1	–	–	–	8.9	–
CC(C)(C)N=C1NN=C(c2ccc(Cl)cc2)CS1	–	91	–	70	–
COC(=O)[C@H](Cc1ccccc1)NC(=O)N(C)Cc1ccccc1	–	–	–	18	–
O=C(CSc1ccc(-c2ccc(Cl)cc2)nn1)N1CCCc2ccccc21	–	–	–	12.9	–
Cc1nnc(SCC(=O)N2CCc3ccccc32)s1	–	+	–	19.6	–
SMILES	Giardia FBPA inh	Shiga toxin inh	LmPK inhibitor	CHX counter	NS1 inh
Fc1ccc(-c2cc(-c3cccs3)cc(-c3ccccc3)n2)cc1	–	–	–	–	–
COC(=O)c1cn(C(=O)c2cccc(Br)c2)c2ccccc12	–	–	–	–	–
O=C(NCc1ccccc1)[C@]1(C(F)(F)F)C[C@H](CCCO)CCCO1	–	–	·	–	·
Cc1ccc(C(=O)Nc2ccc(C(=O)/C=C/c3cccs3)cc2)cc1	–	73	–	52	–
Cc1ccc(Nc2ncnc3c2oc2ccccc23)cc1	–	–	–	45	–
CC(C)c1ccc(/C=C(\NC(=O)c2ccccc2)C(=O)NCCN2CCOCC2)cc1	·	–	–	–	–
O=C1C(=Nc2cccc(Cl)c2)CC(c2ccc(Cl)cc2)N1c1cccc(Cl)c1 (stereo unspecified)	–	–	–	–	–
